The values below come from PubChem BioAssay AID1053118 (Broad Institute, 2014).

Results with a measured potency or affinity are listed apart. Activity calls are given as the source filed them.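 How the source made its calls: active means fitted half-maximal concentration for ATP signal loss at most twice the top valid dose; inconclusive means flat curve between -70 and -30%, or an invalid fit; inactive means flat within ±30%, wrong direction, or potency past limit.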

The experiment in a line: viability loss in HepG2 hepatoma cells – cell-based, cherry-picks, set 5, cytotoxicity control, dose response (AID 1053118).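 Further: 0% = neutral control wells and -100% = mitoxantrone positive control wells.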 As to conditions: ATP luminescence, 72 h; series mostly up to 26 µM; activity change, negative = cytotoxicity: at the top concentration.
As to `COc1ncccc1C(=O)NC1CCCc2c1cnn2-c1ccc(C)c(C)c1` (stereo unspecified), the “activity change, negative = cytotoxicity” value was 11.9% (inactive).

Regarding `C[C@@H]1CN([C@@H](C)CO)C(=O)c2cc(NC(=O)CCCN(C)C)ccc2O[C@H]1CN(C)Cc1ccc(-c2ccccc2)cc1`, the “activity change, negative = cytotoxicity” value was -13.7% (inactive).

As for `Cc1ccc(NC(=O)COC(=O)c2cc(Cl)ccc2[N+](=O)[O-])c(C)c1`, the “activity change, negative = cytotoxicity” value is -3.95% (inactive).

As for `CO[C@H]1CN(C)C(=O)c2cc(NC(=O)Nc3cc(Cl)cc(Cl)c3)ccc2OC[C@H](C)NC[C@@H]1C`, the “activity change, negative = cytotoxicity” value was -14.9% (inactive).

Regarding `C[C@H](O)C#Cc1ccc2c(c1)O[C@H](CN(C)C)[C@H](C)CN([C@@H](C)CO)S2(=O)=O`, the “activity change, negative = cytotoxicity” value is -0.213% (inactive).

In the case of `COc1cccc(S(=O)(=O)N2CC[C@@H]3[C@H]2c2cc(-c4ccc(C#N)cc4)ccc2N[C@@H]3CO)c1`, the “activity change, negative = cytotoxicity” value was -12.4% [at 23.5 µM] (inactive).

As for `CC(NC(=O)CSc1ccc(S(=O)(=O)N2CCOCC2)cn1)c1ccc(Cl)cc1Cl` (stereo unspecified), the “activity change, negative = cytotoxicity” value was 13.9% (inactive).

With `C[C@@H]1CN([C@H](C)CO)C(=O)c2cc(NC(=O)C3CCCCC3)ccc2O[C@H]1CN(C)Cc1ccc(-c2ccccc2)cc1`, the “activity change, negative = cytotoxicity” value is -4.55% (inactive).

Turning to `CC(C)Cc1nnc(NC(=O)CSc2nc(N)cc(=O)[nH]2)s1`, the “activity change, negative = cytotoxicity” value was -7.72% (inactive).

As for `C[C@@H]1CN([C@@H](C)CO)C(=O)c2cc(-c3ccccc3)cnc2O[C@@H]1CN(C)C(=O)c1cccc(F)c1`, the “activity change, negative = cytotoxicity” value was -14.6% (inactive).

For the compound `Nc1nc(-c2cc3c(cc2Cl)OCCO3)cs1`, the “activity change, negative = cytotoxicity” value is -13.3% (inactive).

Regarding `N#C[C@@H]1[C@H](c2ccccc2C2=CCCCC2)[C@@H](CO)N1S(=O)(=O)c1ccccc1`, the “activity change, negative = cytotoxicity” value is -17.5% (inactive).

Consider `C[C@H](O)C#Cc1ccc2c(c1)O[C@H](CN(C)C)[C@H](C)CN([C@H](C)CO)S2(=O)=O`, for which the “activity change, negative = cytotoxicity” value is 0.849% (inactive).

For `CCCCNC(=O)Nc1nc2ccc(CC)cc2s1`, the “activity change, negative = cytotoxicity” value was -15% (inactive).

Turning to `Cc1cccc(NC(=O)c2ccc(C3SCC(=O)N3CCc3ccccc3)cc2)c1` (stereo unspecified), the “activity change, negative = cytotoxicity” value is -23.6% (inactive).

Regarding `O=S(=O)(c1ccccc1F)N1CC[C@H]2[C@H](CO)Nc3ccc(-c4cccc(F)c4)cc3[C@H]21`, the “activity change, negative = cytotoxicity” value is -6.96% [at 23.5 µM] (inactive).

As to `CO[C@@H]1CN(C)C(=O)c2cc(NC(=O)Nc3ccc(Cl)c(Cl)c3)ccc2OC[C@H](C)NC[C@H]1C`, the “activity change, negative = cytotoxicity” value is -17.4% (inactive).

`CC1CN(C(=O)c2cc3c(=O)n4ccccc4nc3n2C)CC(C)O1` (stereo unspecified): the “activity change, negative = cytotoxicity” value is -14.4% (inactive).

As to `COCC(=O)Nc1ccc2c(c1)C(=O)N(C)[C@@H]1CC[C@@H](CC(=O)NCc3ccccc3Cl)O[C@@H]1CO2`, the “activity change, negative = cytotoxicity” value is 7.54% [at 23.5 µM] (inactive).

For the compound `CO[C@H]1CN(C)C(=O)c2cc(NC(=O)Nc3cc(Cl)cc(Cl)c3)ccc2OC[C@@H](C)NC[C@@H]1C`, the “activity change, negative = cytotoxicity” value is -10.7% (inactive).

Consider `COc1cccc(-c2ccc3c(c2)[C@H]2[C@H](CCN2S(=O)(=O)c2cccc(OC)c2)[C@H](CO)N3)c1`, for which the “activity change, negative = cytotoxicity” value was -36.4% (inactive).

For `C[C@@H]1CN([C@@H](C)CO)C(=O)c2cc(-c3ccccc3)cnc2O[C@H]1CN(C)C(=O)c1cccc(F)c1`, the “activity change, negative = cytotoxicity” value is -6.33% (inactive).

Regarding `COC(=O)c1c(NC(=O)CN2CCN(c3ccccc3Cl)CC2)sc(C)c1C`, the “activity change, negative = cytotoxicity” value was -8.69% (inactive).

Take `CC(C)C(=O)Nc1ccc2c(c1)C(=O)N(C)[C@@H]1CC[C@H](CC(=O)O)O[C@@H]1CO2`: the “activity change, negative = cytotoxicity” value was 0.011% [at 23.5 µM] (inactive).

In the case of `C[C@H](CO)N1C[C@H](C)[C@H](CN(C)Cc2ccccc2)Oc2ncc(-c3ccccc3)cc2C1=O`, the “activity change, negative = cytotoxicity” value was -12.3% (inactive).

Regarding `O=S(=O)(c1cccc(F)c1)N1CC[C@@H]2[C@H]1c1cc(-c3cccc(F)c3)ccc1N[C@@H]2CO`, the “activity change, negative = cytotoxicity” value was -7.33% (inactive).

As to `C[C@H](CO)N1C[C@H](C)[C@H](CN(C)Cc2ccc(-c3ccccc3)cc2)Oc2ccc(NC(=O)C3CCCCC3)cc2C1=O`, the “activity change, negative = cytotoxicity” value is -13.1% [at 23.5 µM] (inactive).

Take `Cc1cc(C)n2ncc(C(=O)NCc3ccc(Cl)cc3)c2n1`: the “activity change, negative = cytotoxicity” value was -17.4% (inactive).

Turning to `O=S(=O)(c1ccccc1F)N1CC[C@@H]2[C@H](CO)Nc3ccc(-c4cccc(F)c4)cc3[C@@H]21`, the “activity change, negative = cytotoxicity” value is -3.15% (inactive).

For `C[C@H](CO)N1C[C@H](C)[C@@H](CN(C)Cc2ccc(-c3ccccc3)cc2)Oc2ccc(NC(=O)CCCN(C)C)cc2C1=O`, the “activity change, negative = cytotoxicity” value was -3.63% (inactive).

Take `C[C@H](CO)N1C[C@H](C)[C@@H](CN(C)Cc2ccc(-c3ccccc3)cc2)Oc2ccc(NC(=O)C3CCCCC3)cc2C1=O`: the “activity change, negative = cytotoxicity” value is -13.4% (inactive).

`Cc1ccc(O)c(-c2cc(-c3cccc(Br)c3)n[nH]2)c1`: the “activity change, negative = cytotoxicity” value was 2.04% (inactive).

For `C[C@H](CO)N1C[C@H](C)[C@H](CN(C)C(=O)c2cccc(F)c2)Oc2ncc(-c3ccccc3)cc2C1=O`, the “activity change, negative = cytotoxicity” value is -4.86% (inactive).

`O=C(CN1CCCC1)Nc1ccc(Oc2ccc(NC(=O)CN3CCCC3)cc2)cc1`: the “activity change, negative = cytotoxicity” value was -17.1% [at 8 µM] (inactive).

For the compound `O=C(Nc1ccccc1F)N1C[C@@H]2[C@H](c3ccccc31)[C@H](CO)N2C(=O)C1CCOCC1`, the “activity change, negative = cytotoxicity” value was -14.4% [at 23.5 µM] (inactive).

As to `COCC(C)n1c(SCc2nc(N)nc(Nc3ccccc3C)n2)nc2ccccc2c1=O` (stereo unspecified), the “activity change, negative = cytotoxicity” value was 14.1% (inactive).
